Data on 40 compounds can be found in PubChem BioAssay (EPA / NIEHS).

Each structure is given as a SMILES string. Active and inactive are the calls of the source. The calls were made as follows: active = hit-call score of the fitted dose curve at least 0.9, where 1 is the maximum; inactive = score below 0.9.

Read-out in the assay: Tumor necrosis factor receptor 1 (TNFRSF1A), TNFRSF1A (gene 7132)
The experiment in a line: LTEA_HepaRG_TNFRSF1A: Life Technologies and Expression Analysis (LTEA) Assay for Tumor necrosis factor receptor 1 (TNFRSF1A) using HepaRG (AID 2283535). The note with it: mRNA level, 48 h; actives raise or lower the signal. As for the experimental part:
LTEA_HepaRG is a cell based, multiplexed-readout assay that uses HepaRG, a human liver cell line, with measurements taken at 48 hours after chemical dosing on a 96-well plate.LTEA_HepaRG_TNFRSF1A is one of 102 assay component(s) measured in the LTEA HepaRG cell culture assay. It is a marker of Cell proliferation, survival, death.Data from the assay component LTEA_HepaRG_TNFRSF1A was analyzed into 1 endpoint. This assay endpoint, LTEA_HepaRG_TNFRSF1A, was analyzed with bidirectional fitting relative to DMSO as the negative control and baseline of activity. Using a type of inducible reporter, measures of mRNA induction for gain or loss-of-signal activity can be used to understand regulation of transcription factor activity. To generalize the intended target to other relatable targets, this assay endpoint is annotated to the cytokine receptor intended target family, where the subfamily is TNF receptor.
A total of 1060 chemcials from the ToxCast library were tested in eight-point concentration-response experiments. Cell culture and cytotoxicity assays were conducted at Thermo Fisher Scientific's Custom Services facility (Madison, WI). A single lot of human HepaRG cells (Thermo Fisher Scientific, Frederick, MD) was used for the cell culture experiments. 96-well format collagen type I coated plates of human HepaRG cells were prepared using established methods. Briefly, cryopreserved HepaRG cells were thawed, plated at a density of approximately 100,000 cells/well in HepaRG Thaw, Plate, and General Purpose media (HPRG770, Thermo Fisher Scientific), and incubated for 48 hours. 0.5% DMSO was selected as vehicle control to balance the requisite need of DMSO in HepaRG cultures to maintain differentiation (for example, baseline metabolism, proportions of hepatocytes vs. cholangiocytes), while enabling further hepatic receptor pathway activation (for example, PXR and CAR) in response to chemical exposure. 48 hours after plating, the culture medium was replaced with HepaRG Serum-Free Incudtion Media. Cells were exposed to each test chemical in duplicate and maintained in CO2 incubators for another 48 hours. Chemical plates were thawed to room temperature and 200x concentrations of treatment groups were prepared. 8-point conentration-reponse curves were made with the highest exposure at 100 uM, followed by half-log dilutions, all in 0.5% DMSO. Each test plate contained variouse controls, induction positive controls (1mM phenobarbital), cytotoxicity positive controls ([…] aflatoxin B1), vehicle controls (0.5% DMSO), and total lysis controls (0.5% DMSO). Cell morphology images were taken using an Essen IncuCyte FLR automated microscope, with six 96-well plates imaged in about 24 minutes. Images were captured and exported and JPEG files. Spent culture media was transfered to black-well plates for the LDH assay, and remaining media was sorted at -80 C for later use. Cells were treated with RLT buffer and frozen until shipped for gene expression analysis. Total RNA was isolated from the cell suspension in 75 uL of Buffer RLT (Qiagen, Germantown, MD 20874) by Quintiles/Expression Analysis (Durham, NC) using a custom isolation procedure. Total RNA from each plate well was transferred to a preamplification plate. Fluidigm's 96.96 Dynamic ArrayTM (Fluidigm, Amsterdam, the Netherlands) technology was used for gene expression analyses by quantitative reverse transcription polymerase chain reaction (qRT-PCR, performed by Quintiles/Expression Analysis, Durham, NC)89. Standard TaqManTM Assays (Applied Biosystems/ThermoFisher Scientific, Foster City, CA) were used to assess the expression of 93 genes selected based on their selectivity and sensitivity to important hepatic receptors known to be modulated by environmental chemicals; importance in human hepatocyte functionality; and hepatotoxicity. […]
For `Nc1cccc(N)c1`, the compound was called inactive.
Regarding `Cn1c(=O)cc(Oc2ccc(F)cc2F)c2cnc(NCC(C)(C)O)nc21`, the result was inactive.
The same measure, in the same setting: under `Nc1nc2ncc(CNc3ccc(C(=O)N[C@@H](CCC(=O)O)C(=O)O)cc3)nc2c(=O)[nH]1` stands “inactive”; under `CC1(C)C(=O)N(Br)C(=O)N1Br`, “inactive”.
Regarding `CC(=O)c1ccc2c(c1)[C@H](NC(=O)c1ccc(F)cc1)[C@@H](O)C(C)(C)O2`, the result was inactive.
Turning to `COCCOc1cc2cc(C(=O)NC3CCN(C(C)C)CC3)n(CC(=O)Nc3ccc(Cl)cn3)c2cn1`, the call was inactive.
With `CCOCCOCCOCCO`, the compound was classed as inactive.
Same read-out and setting: under `CC(C)=CCCC(C)=CC=O` stands “inactive”.
On the same count and under the same terms, under `CC(C)CCCCCCCOC(=O)CCCCC(=O)OCCCCCCCC(C)C` stands “inactive”.
For the compound `CCC(C)(C)C(=O)O[C@H]1C[C@@H](C)C=C2C=C[C@H](C)[C@H](CC[C@@H]3C[C@@H](O)CC(=O)O3)[C@H]21`, the outcome was inactive.
Same read-out and setting: under `CC(=O)OC[C@H]1O[C@@](COC(C)=O)(O[C@H]2O[C@H](COC(C)=O)[C@@H](OC(C)=O)[C@H](OC(C)=O)[C@H]2OC(C)=O)[C@@H](OC(C)=O)[C@@H]1OC(C)=O` stands “inactive”.
Regarding `CN(C)c1ccc(N=NS(=O)(=O)O)cc1`, the concentration at half-maximal activity (AC50) (as a rule, the midpoint of the concentration-response curve, whichever way the signal moves) is 12.3 µM (active).
As to `CCCN(C1CCN(C(=O)C2CCNCC2)CC1)[C@@H]1CCc2ccc(OC)cc2C1`, the compound was classed as inactive.
For `CCOCCO`, the compound was classed as inactive.
For the compound `CC1=CC(=O)CC(C)(C)C1`, the compound was classed as inactive.
`C[C@](N)(Cc1ccc(O)c(O)c1)C(=O)O`: the compound was classed as inactive.
Regarding `COC(=O)CC(=O)OC`, the outcome was inactive.
For `CC(=O)OCCC(C)C`, the compound was classed as inactive.
Take `O=C(CCCCCCCCc1cccnc1)N1CCC(C=C(c2ccccc2)c2ccccc2)CC1`: the AC50 is 79.2 µM (active).
In the case of `CC(C)=CCCC(C)CCO` (stereo not given), the compound was classed as inactive.
On to `CCNc1ccccc1`, for which the result was inactive.
Consider `COCCOCCOCCOC`, for which the compound was classed as inactive.
With `CC(C)CC(C)(O)C#CC(C)(O)CC(C)C` (stereo not given), the outcome was inactive.
On the same count and under the same terms, under `CN(C)c1ccc(Cc2ccc(N(C)C)cc2)cc1` stands “inactive”; under `CC(C)c1cccc(C(C)C)c1N1C(=O)c2ccc(O)cc2C1=O`, “inactive”.
With `CCOc1cccc(-n2cc(C(=O)N3CCN(c4cc(C(=O)O)c5ccccc5c4)CC3)nc2-c2ccc(C)cc2)c1`, the AC50 is 80.3 µM (active).
On to `Clc1nc(Cl)c(Cl)c(Cl)c1Cl`, for which the call was inactive.
The same measure, in the same setting: under `Cc1ccc(N)cc1O` stands “inactive”.
Consider `Cc1[nH]cnc1C[C@H]1CCc2c(C)c3ccccc3n2C1=O`, for which the AC50 is 63.7 µM (active).
With `CC(C)(O)c1coc(S(=O)(=O)NC(=O)Nc2c3c(cc4c2CCC4)CCC3)c1`, the outcome was inactive.
For `Nc1ccc(Nc2ccccc2)cc1`, the result was inactive.
As to `C=CCCCCCCCCC(=O)O`, the result was inactive.
Take `CCOC(=O)c1ccc(C2CCC(NC[C@H](O)COc3ccc(O)c(NS(C)(=O)=O)c3)CC2)cc1` (stereo not given in full): the outcome was inactive.
Turning to `O=c1[nH]c2ccc(S(=O)CCN3CCC(Cc4ccc(F)cc4)CC3)cc2o1` (stereo not given), the call was inactive.
Take `O=c1n(CC2CO2)c(=O)n(CC2CO2)c(=O)n1CC1CO1` (stereo not given): the call was inactive.
On to `COc1ccc2sc(C(=O)Nc3nnn[nH]3)c(OC(C)C)c2c1`, for which the AC50 is 39 µM (active).
With `COC(=O)c1ccccc1O`, the compound was called inactive.
Still for that read-out and setting: under `Cc1ccc(O)cc1` stands “inactive”; under `CC[C@H]1CC[C@H](NCc2cc3c(cc2OC)[C@H]2C[C@H]2C(=O)N3C)[C@H](c2ccccc2)N1`, “inactive”.
Turning to `CCc1cc(SCc2sc(-c3ccc(C(F)(F)F)cc3)nc2CN2CCN(c3ccc(OC)cc3)CC2)ccc1OCC(=O)O`, the AC50 was 5 µM (active).
